# In the library only some 3.9% were active in any assay of this set; here they are far more common.
# HIF-2a block – HIF-2a reporter inhibitors, primary screen, luminescence, 786-0 RCC cells; 786-0 RCC cells HIF-2a reporter, luciferase luminescence, overnight; actives 0.72% (n = 360,000); AID 624352, 2012; inhibition, % at 18.8 µM;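 active = inhibition of the luminescence signal of 40% or more relative to plate controls, in a single-dose primary screen at 18.75 µM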
# TROY signal inh – inhibitors of TROY-driven NF-kB signaling, primary screen, Q293 LMP1-TROYcd cells, NF-kB luciferase, uHTS; actives 0.98% (n = 360,000); Q293 LMP1-TROYcd NF-kB luciferase reporter, 4 h; inhibition, % at 10 µM;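 active = compounds whose plate-normalised and pattern-corrected inhibition of the luciferase reporter signal at the single screening dose is 50% or more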
# TWEAK-Fn14 inh – inhibitors of TWEAK-Fn14 signaling, primary screen, luciferase reporter cells, uHTS; actives 2% (n = 360,000); TWEAK-stimulated Fn14 reporter cells, luciferase luminescence, 8 h; inhibition, % at 10 µM; AID 1159606, 2016; in the data active = inhibition above about 50%
# CF NFkB inh – inhibitors of PAF-induced NF-kB signaling, primary screen, cell-based, GFP fluorescence, uHTS; KKLEB NF-kB-GFP reporter, GFP fluorescence overnight; inhibition, % at 5 µM; actives 0.86% (n = 360,000);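 active = at least 50% inhibition at 5 µM, scaled per plate between neutral and stimulator controls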;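 note: PAF is a Pseudomonas aeruginosa culture filtrate used as stimulus; plate controls were PAF-stimulated DMSO wells for no effect and unstimulated DMSO wells for full effect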
# KKLEB cytotox – cytotoxicity in KKLEB CF airway cells, primary screen, cytotoxicity control for CF NF-kB inhibitor project, cell-based, uHTS, fluorescence assay plates; KKLEB CF airway cells viability, ATPlite luminescence, overnight; active compounds read low; cells stimulated with P. aeruginosa culture filtrate; activity change (cytotoxicity), % at 5 µM; actives 0.36% (n = 360,000); AID 602141, 2011;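 active = corrected activity change at or below -50% at 5 µM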
# Peg3 prom inh – Peg3 promoter-driven luciferase inhibitors, primary screen, cell-based, HeLa, luciferase luminescence; inhibition, % at 20 µM; actives 1.7% (n = 360,000); HeLa PEG-Prom luciferase reporter, overnight;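 active = inhibition of at least 50% at 20 µM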
# Active calls of the source: *.
SMILES,HIF-2a block,TROY signal inh,TWEAK-Fn14 inh,CF NFkB inh,KKLEB cytotox,Peg3 prom inh
O=[N+]([O-])c1ncn(Cc2ccccc2Cl)n1,10,-13,0,8,-8,5
CCCCn1c(CCCNC(=O)c2ccco2)nc2ccccc21,11,17,10,6,1,9
COc1ccc(OC)c(NC(=O)COC(=O)c2c3c(nc4ccccc24)CCCC3)c1,-9,29,55*,37,-48,78*
CC1Oc2ccccc2OC1C(=O)Nc1nccs1 (configuration not stated),-45,-36,9,-5,-4,-35
O=C1c2cccc(NCCCNCCO)c2C(=O)c2cccc(NCCCNCCO)c21,48*,-5,-8,-34,-4,109*
O=C(C/C=N/OCc1c(Cl)cccc1Cl)c1cnc(-c2ccccc2)s1,-38,54*,-16,-2,1,-12
CCOP(=O)(OCC)c1cccc(P(=O)(c2ccccc2)c2ccccc2)c1O,21,19,1,4,-5,19
C=C1CCC(O)C2(C)CCC3C(C)C(=O)OC3C12O (configuration not stated),13,5,20,18,-11,1
O=C(Nc1ccc(-c2csc(Nc3cccc(C(F)(F)F)c3)n2)cc1)c1ccccc1,-16,-2,65*,0,10,26
COc1cc(/C=C2\SC(=O)N(CC(=O)Nc3ccccc3F)C2=O)cc(Cl)c1O,18,54*,18,0,2,21
O=C(N/N=C/c1ccc([N+](=O)[O-])o1)c1cc2ccccc2o1,0,-5,-13,-9,8,19
Cc1onc(-c2c(Cl)cccc2Cl)c1C(=O)N=S(C)(=O)c1ccccc1 (configuration not stated),12,-5,-4,-1,-2,17
O=C(Nc1ccc(Cl)cc1)Nc1nnc(CSCc2ccccc2)s1,12,-7,25,22,-11,39
Cc1ccc(CS(=O)(=O)CCC(=O)NCCN2CCCCC2C)cc1 (configuration not stated),11,6,1,-4,7,10
C#CCOCCOCCOCCNc1nc(N2CCN(C(=O)CCCCCCCCCCNC(=O)Cn3cc(CCCCCN)nn3)CC2)nc(N2CCN(C(=O)CCCCCCCCCCNC(=O)[C@@H](CCSC)n3cc(CCO)nn3)CC2)n1,-11,-21,-24,-10,5,77*
COc1ccc(OC)c(-c2c3cc(O)c(=O)cc-3oc3cc(O)c(O)cc23)c1,7,11,74*,-12,-8,27
CC1OC(Nc2cccc3ccccc23)C(O)C(O)C1O (configuration not stated),7,28,92*,30,-27,-16
O=C(Nc1ccccc1C(=O)O)c1cc(S(=O)(=O)N2CCCCC2)c(Cl)cc1Cl,-58,26,56*,-5,11,-24
CC[C@@H](C)[C@H](NC(=O)OC(C)(C)C)c1nnc(S(=O)(=O)Cc2cc(C)ccc2C)o1,-67,73*,23,72*,-19,105*
COc1ccc(C(CCNCc2ccc(OC(C)C)cc2)C(C)C)cc1 (configuration not stated),-2,-21,-6,2,-10,49
CN(C)c1ccc(C(=O)c2ccc(N(C)C)c3ccccc23)cc1,-180,-17,-65,55*,-2,-218
Cc1ccc(-n2ncc3c2CC(C)(C)CC3NC(=O)c2ccc[n+]([O-])c2)cc1 (configuration not stated),14,-8,16,29,-11,9
O=C(NCc1cnc2ccccn12)C1CCC(=O)N(Cc2cccc(F)c2)C1 (configuration not stated),-2,20,5,16,6,10
Oc1ccccc1C=NNc1nc2ccccc2s1,-260,0,57*,8,-4,-251
Cn1c(-c2nonc2N)nc2ccccc21,-21,-5,-4,-18,6,-23
SMILES,HIF-2a block,TROY signal inh,TWEAK-Fn14 inh,CF NFkB inh,KKLEB cytotox,Peg3 prom inh
CCc1cccc2c(C(=O)COC(=O)c3c(C)noc3C)c[nH]c12,-83,-18,-2,-13,4,-39
Cc1ccc(NC2Sc3ccccc3NC2=O)cc1 (configuration not stated),-199,9,56*,-45,18,-194
Cc1nc(N)sc1-c1csc(Nc2ncccn2)n1,-210,33,50*,-31,-5,-9
O=C(C(Cl)Cl)N1c2ccccc2OCC1c1ccccc1 (configuration not stated),9,14,32,-4,4,59*
CN1C(=O)C2C3c4ccccc4C(c4ccccc43)[C@@H]2C1=O (some centres not stated),21,13,3,-8,6,7
Cn1c(=O)c2ncn(CC(=O)Nc3cccc(-c4nc5ccccc5s4)c3)c2n(C)c1=O,-389,36,67*,-29,4,-147
CC(C)(C(=O)O)n1cncn1,14,22,10,7,0,-2
Cc1ccc(C)c(OCCn2ccnc2)c1,19,-6,6,6,6,19
O=C(Cc1ccc(-n2cccc2)cc1)N1CCN(c2ccccc2F)CC1,13,6,-4,17,-2,8
O=C(CSCc1ccccc1)N/N=C/c1ccc(OCC(=O)N2CCCCC2)cc1,-11,-36,-8,1,1,13
CCOc1ccc(NC(=O)CSc2nncc(=O)n2N)cc1,-17,20,-2,16,-10,18
Cc1ccnc(NC(=O)c2cccc(S(=O)(=O)N3CCN(c4ccccc4)CC3)c2)c1,-72,49,72*,2,-9,-94
Cc1ccc(NC(=O)NCCCN2CCCC2=O)cc1,-41,13,-8,5,-4,-15
O=C(N/N=C/c1ccccc1)c1n[nH]c2c1CCCC2,-112,10,54*,-2,-32,-1
CCOC(=O)N1CCN(Cc2nc3cc(NC(=O)CC(C)C)ccc3n2CC)CC1,-2,-8,-9,5,-5,18
COc1cccc(NC(=S)N(CCCN2CCCC2)Cc2cccn2Cc2ccc(Cl)cc2)c1,-21,0,-19,16,-3,0
CCOc1ccc(S(=O)(=O)N2CCN(c3ccccn3)CC2)cc1,16,13,6,-10,0,19

# Screening data as filed in PubChem.
